The emibetuzumab library of Makowski et al. (2022)
The list shows a part of the results. The true hit rate is not given.

B1: VH:VL chains; a variant is named by its letters at X, in order (parent)
chain 1: QVQLVQSGAEVKKPGASVKVSCKASGYTFTDYXMHWVRQAPGQGLEWMGXVNPNXXXTTYNQKFEGRVTMTTDTSTSTAYMELRSLRSDDTAVYYCARXNXLDXWGQGTTVTVSS
chain 2: DIQMTQSPSSLSASVGDRVTITCSVSSSVSSIYLHWYQQKPGKAPKLLIYSTSNLASGVPSRFSGSGSGTDFTLTISSLQPEDFATYYCQVYSGYPLTFGGGTKVEIK

Variants of: B1
Test: yeast display scFab, FACS + sequencing
Settings: with MET
In short: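 For FACS, yeast displaying a heavy-chain CDR mutant scFab library were labelled with 1 nM HGFR-Fc and anti-Myc (PBSB, 1% milk, 3 h, room temperature), and the top 50% antigen-positive cells were gated. Input and round-3 sorted populations were deep sequenced in two replicates. The binding call was positive for sequences occurring in both antigen-positive samples and negative for sequences occurring only in input.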

| Variant | antigen binding call |
| --- | --- |
| YTGEDAVA | no binding |
| DGGRGDVV | no binding |
| DRGRGDVV | no binding |
| FRGRGDVV | binds |
| FRGRGDGY | binds |
| FRGRGDVD | binds |
| FRGKADVD | no binding |
| YRGRGVSS | binds |
| AATTSFVV | no binding |
| YRGKGVGD | binds |
| FRGRGSVD | binds |
| FRGRSYVD | no binding |
| AATTDAGD | no binding |
| DGAKGDGV | no binding |
| ARRRGAWY | binds |
| SRRRGAWY | binds |
| ARTRTAWY | no binding |
| SKGRSDVY | no binding |
| SKGRADVY | no binding |
| VKGRTSVY | no binding |
| FRGRGALY | binds |
| SKGRGAVY | binds |
| YRGRGSVY | binds |
| YKGRGSVY | binds |

| Variant | antigen binding call |
| --- | --- |
| YTEAADGA | no binding |
| VRAGADWY | no binding |
| VAKKNASF | no binding |
| FRGRDYGY | no binding |
| FRTRDSGY chain 1 V68I | no binding |
| FKEAGAVY | no binding |
| FRGRDSGY | binds |
| YKGRGFVY | no binding |
| YRGRGFVY | binds |
| FKGRGAVY | binds |
| FRGRDALY | binds |
| FKGGGAVY | no binding |
| ARAGSFWA | no binding |
| FRGGSAVY | binds |
| FRGRGAVY | binds |
| YKGRGSVD | binds |
| FTEGDSGY | no binding |
| FRTEGSGY | binds |
| FRGGSVGY | no binding |
| YRGRGVVY | binds |
| FRGRGSVY | binds |
| YAGRGDVY | no binding |
| YRGANVVY | no binding |
| AGRGADLS | no binding |

| Variant | antigen binding call |
| --- | --- |
| YKGAAFWA | no binding |
| YRGAGAWA | binds |
| YTGTSAWA | no binding |
| YKGAGAWA | binds |
| VEGGGYSV | no binding |
| YRARGSSS | binds |
| YKARGSSS | binds |
| DAARGSSV | no binding |
| YKARTSSS | binds |
| FGAAAVGD | no binding |
| YRAKGSAV | binds |
| YKAKGSAV | binds |
| YRAKGAAV | binds |
| YRARGSAV | binds |
| YKEEDDAV | no binding |
| YKTRDDAV | no binding |
| VEERDAVA | no binding |
| VEGTSDGD | no binding |
| VAGTGDVA | no binding |
| YTKKTFSY | no binding |
| YRGRSSLY | binds |
| YRGEAFLY | no binding |
| YRARSSLY | binds |
| YRGRASLY | binds |

| Variant | antigen binding call |
| --- | --- |
| VKGRADLY | no binding |
| YGGRADVY | no binding |
| VAATGVSD | no binding |
| SGEGNSWA | no binding |
| YRGRASVV | binds |
| YKGAGDVV | no binding |
| FKTKDSVV | no binding |
| DARGGAVV | no binding |
| YAGRADVV | no binding |
| YKRGGAVV | binds |
| VKREASVV | no binding |
| FRRGSSVV | binds |
| YKRGSSVV | binds |
| DGGENDVF | no binding |
| DTTKGDVA | no binding |
| DAARGDVV | no binding |
| VRRGSSVV | binds |
| VRAEASVV | no binding |
| VRGRSDWV | no binding |
| VRGRSSVV | binds |
| YRRGSSVV | binds |
| VRGRDDVV | no binding |
| VATGDDWV | no binding |
| SKGRSDVS | no binding |

| Variant | antigen binding call |
| --- | --- |
| YRAGTAVD | binds |
| DRAGDAVD | no binding |
| DRAGDAVS | no binding |
| YRAGTAVS | binds |
| SAARDFWV | no binding |
| DKEGGDLA | no binding |
| YRKGASVD | binds |
| YRKGSSVD | binds |
| ATGGDDGF | no binding |
| DTTGSDWA | no binding |
| SERRSSAF | no binding |
| YRKGASAF | binds |
| DERRSSAF | no binding |
| YERRSSAF | binds |
| VRRRGSAF | binds |
| YRRGGAAF | binds |
| DGGRGDAF | no binding |
| DGTGGSGA chain 1 R67H | no binding |
| FRRRDAAF | no binding |
| VRRRGSLF | binds |
| YRRRGSAF | binds |
| YRRRGAAF | binds |
| DKGEGDGA | no binding |
| SKAGSDVA | no binding |

| Variant | antigen binding call |
| --- | --- |
| DRGRDAWF | no binding |
| FRGRGAWF | binds |
| YKGRGFWA | no binding |
| YRGRGFWF | binds |
| FRTGSAWF | no binding |
| YRTRGAWF | binds |
| YRGRSAWF | binds |
| YAGGDDAA | no binding |
| VEAGTAVA | no binding |
| YRGRGAWF | binds |
| YAGRGDVF | no binding |
| YRGRGAVF | binds |
| YEGTGAVF | no binding |
| VAREDDWA | no binding |
| YTKTSSVD | no binding |
| VKRGSSVD | binds |
| YTRKSSVD | no binding |
| VKRGSFVD | no binding |
| VARGGSVD | no binding |
| DATTDSVD | no binding |
| AATTDSVD | binds |
| YKRGSSVD | binds |
| YTEEAAVD | binds |
| YTRGASLD | no binding |

| Variant | antigen binding call |
| --- | --- |
| VATTDSVD | no binding |
| DAGGGDWD | no binding |
| DAGGADVY | no binding |
| YATAADWD | no binding |
| ATRTDDVF | no binding |
| DEGEDAGA | no binding |
| SEEGSDAS | no binding |
| YKRGSAVD | binds |
| YKTGDSVD | binds |
| YKRRDSVD | binds |
| YKRGSFVD | no binding |
| YARGTAVD | no binding |
| DGGTNSSA | no binding |
| DEGGTALA | no binding |
| SEGTGSGD | no binding |
| FGGEGDGA | no binding |
| VKRATSWD | no binding |
| YKTGSSWD | binds |
| YKRGGSWD | binds |
| YKRGSSWD | binds |
| YKTGDSWV | no binding |
| DGARNFGV | no binding |
| DTGANDWV | no binding |
| DATGGAAA | no binding |

| Variant | antigen binding call |
| --- | --- |
| SKGRGAWD | binds |
| SRGRGAWD | binds |
| SRGANAWD | no binding |
| SAGRGDWD | no binding |
| SKAENAWV | no binding |
| SAGGGAWV | no binding |
| SKGGSAWD | no binding |
| SKGRGAWV | binds |
| SRGRGSWD | binds |
| DRGRDDLV | no binding |
| AATTDDAV | no binding |
| SGRGNAAD | no binding |
| ATTKSDGV | no binding |
| VEGGTDVA | no binding |
| DAGTGSGA | no binding |
| YTRGADVV | no binding |
| YRRRGYVV | binds |
| YERRNDVV | binds |
| SREGGVVV | no binding |
| YRRRGDVV | binds |
| YEGTGDVV | no binding |
| YRRRGVVV | binds |
| YEGGTDVV | no binding |
| YRARGVVV | no binding |

| Variant | antigen binding call |
| --- | --- |
| SGGRDSGV | no binding |
| AARADDSA | no binding |
| YRAEGYVV | binds |
| VGGGAAGV | no binding |
| YRGRGFSD | binds |
| FRGRGFSA | no binding |
| YRGRGFSA | binds |
| YRGRGVSD | binds |
| YKGRGFSD | no binding |
| YTEKTFSD | no binding |
| DTTGSDVY | no binding |
| ATGRAAGD | no binding |
| FRTGGSAD | binds |
| FRTEGSAD | binds |
| FETGGYVY | no binding |
| SEARSSSV | no binding |
| YATEGVWV | no binding |
| DARGGSSV | no binding |
| AEREADWV | no binding |
| VETGNDVA | no binding |
